Compound activity as filed in PubChem.
EBV LMP1 NFkB – Epstein-Barr LMP1 NF-kappaB reporter inhibition; LMP1-induced NF-kappaB luciferase reporter cells, luminescence; inhibition, % at 12.5 µM; 350,000 tested, 0.69% active; AID 504558; in the data active means inhibition above about 41%; inconclusive means no clear call, values can overlap the other calls;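 further: 0% = neutral control wells and 100% = reference inhibitor control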
Gli-Sufu block – Gli-Sufu pathway antagonism; inhibition, % at 5 µM; AID 588413; Sufu-KO-LIGHT fibroblasts, Gli luciferase reporter luminescence; 340,000 tested, 0.74% active;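 active means inhibition above about 55%, limit read from the data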;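 further: 0% = DMSO-treated cells and 100% = wells with medium but no cells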
697 NFkB inh – inhibitors of the PMA/ionomycin-induced NF-kB reporter in 697 B cells | 697 B-cell NF-kB luciferase reporter, 16 h | inhibition, % at 4 µM | 330,000 tested, 0.33% active; in the data active means inhibition above about 35%
Shn3 3UTR inh – inhibitors of Schnurri-3 3'UTR reporter in osteoblasts. 360,000 tested, 0.52% active. inhibition, % at 12.5 µM. Clone20 osteoblast Shn3 3'UTR firefly luciferase, 24 h. AID 588674;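 active means mean inhibition of at least 75% with every replicate also reaching 75%; inconclusive means mean inhibition at least 75% but some replicate below; inactive means mean inhibition below 75%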;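 further: 0% = median of neutral control wells and 100% = pilot-screen positive control compound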
TRPM1 prom inh – MITF TRPM1 promoter inhibition in SK-MEL-5 cells; 330,000 tested, 0.83% active; SK-MEL-5 TRPM1 promoter luciferase, 24 h; inhibition, % at 12.5 µM;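 active means mean inhibition across replicates of 60% or more, whatever share of single replicates reaches that level; inconclusive means some that reach 60%, reason not given; inactive means mean inhibition across replicates below 60%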
Jurkat NFkB inh – lowers PMA/ionomycin-induced NF-kB signal in Jurkat cells | inhibition, % at 4 µM | PMA/ionomycin-induced NF-kB luciferase reporter, luminescence | 330,000 tested, 0.53% active; in the data active means inhibition above about 50%
Starred values were filed as active, the others as inactive; u = inconclusive; x = no result shown. In the library only some 2.3% were active in any assay of this set; here they are far more common.

SMILES	EBV LMP1 NFkB	Gli-Sufu block	697 NFkB inh	Shn3 3UTR inh	TRPM1 prom inh	Jurkat NFkB inh
CCN1CCCC1CNC(=O)c1ccc2c(c1)NC(=O)/C(=C\c1ccc(OC)c(OC)c1)S2 (configuration not stated)	-28	13	-19	1	87*	-50
CC(=O)N1CCN(c2ccc(NC(=O)c3ccc([N+](=O)[O-])o3)cc2Cl)CC1	-26	27	1	96*	95*	31
O=C(Nc1ccc(C(=O)N2CCCC2)cc1)c1ccccc1F	4	-34	-13	-29	-15	-19
COc1ccc(OC)c(NC(=O)C2CCCN(S(=O)(=O)c3cccc4nonc34)C2)c1 (configuration not stated)	-12	-2	-23	-1	3	-8
Cc1nc2ccccc2c(=O)n1-c1cccc(NC(=O)c2cccs2)c1	6	7	-3	-9	-1	5
CCCCN1C(=O)c2ccc(C(=O)N(C)CC(=O)Nc3ccc(OCC)c(OCC)c3)cc2C1=O	-1	-5	6	-10	-24	-27
CC1(C)CC(=O)C(C=NCCN2CCN(C3CC(=O)N(c4ccc(Br)cc4)C3=O)CC2)=C(O)C1 (configuration not stated)	-10	-1	4	-8	4	18
CN1C/C(=C/c2ccsc2)C(=O)/C(=C/c2ccsc2)C1	-5	12	7	66	87*	3
O=C(Nc1ccc(N2CCN(C(=O)c3ccco3)CC2)c(Cl)c1)c1cc2ccccc2o1	27	7	-28	90*	70*	18
COC(=O)c1ccc(COc2cccc3c2OC(C)(C)C3)cc1	-9	6	-24	17	0	3
CC(C)(C)c1ccc(NC(=O)CON=C(N)c2ccccc2)cc1	-7	-1	-11	5	-7	-12
CN(C)S(=O)(=O)c1cccn1-c1ncc(C(F)(F)F)cc1Cl	56*	-6	7	6	11	5
CCN(CC)CCCNC(=O)c1cc2c(-c3cccc(OC)c3)nn(C)c2s1	-14	6	-15	-15	-14	-85
COC(=O)c1ccc(COC(=O)c2ccc(CS(=O)(=O)c3ccc(C)cc3)cc2)cc1	8	6	1	9	-12	-5
CN(Cc1ccccc1)c1nc(N)c([N+](=O)[O-])c(NCc2ccccc2)n1	72*	9	3	10	-3	8
CCOC(=O)c1cc([N+](=O)[O-])cc([N+](=O)[O-])c1Sc1ncnc2nc[nH]c12	-5	10	x	96*	107*	x
CCOc1ccccc1C1CC(=O)Nc2cc(OC)c(OC)c(OC)c21 (configuration not stated)	-9	13	27	-52	3	-7
Cc1ccc(NC(=O)CO/N=C(\N)c2ccccc2)cc1C	-8	10	7	89*	-8	9
CCOc1ccc(N=Nc2cc(C(C)C)ccc2O)cc1	-5	-11	-7	-6	-23	-17
N=c1c2c(-c3ccccc3)c(-c3ccccc3)n(Cc3ccco3)c2ncn1Cc1ccco1	-3	-88	-89	13	66*	8
COc1ccc2nc(NC(=O)c3cc(C)oc3C)sc2c1	-21	-78	-21	-111	-93	-69
O=C1CCCCCN1C(=O)c1ccccc1	18	6	x	-4	-2	x
CCN1/C(=C/c2ccc3cc(C)cc(C)c3[n+]2CC)Sc2cc(C)ccc21	29	90*	x	65	83*	x
CCOC(=O)c1cc(-c2ccccc2C)nn1Cc1cc(C)no1	58*	-21	-18	-61	-68	-16
COCCCNCCCCOc1ccc(C)cc1[N+](=O)[O-]	-9	12	3	13	-9	10
SMILES	EBV LMP1 NFkB	Gli-Sufu block	697 NFkB inh	Shn3 3UTR inh	TRPM1 prom inh	Jurkat NFkB inh
O=C(NC1CCCC1)C1CCC(CNS(=O)(=O)c2cccs2)CC1 (configuration not stated)	3	3	-7	25	-14	-8
Cc1ccc(S(=O)(=O)Nc2nc(-c3ccccc3)cs2)cc1	-4	-9	11	-11	-12	1
Cc1ccc(C(=O)NCCc2ccncc2)cc1	-14	-34	-20	-55	-46	-55
Cc1nc2scc(C)n2c(=O)c1S(=O)(=O)Nc1ccc(N2CCOCC2)c(Cl)c1	11	71*	-58	84	14	19
Cc1cc(C)n(CCC(=O)N/N=C/c2c(O)ccc3ccccc23)n1	56*	-4	0	97*	u	27
C=CCN1CCN(C(c2cccc(OC)c2OC)c2nnnn2CCC(C)C)CC1 (configuration not stated)	8	23	3	2	2	20
O=c1c2cnn(-c3ccccc3)c2nc(-c2cccs2)n1-c1ccc(Br)cc1	43*	2	-42	2	1	15
O=C(N/N=C/c1sc(N2CCOCC2)nc1-c1ccccc1)c1cccc(S(=O)(=O)N2CCCC2)c1	11	-4	15	90*	52	40
Cc1cc2c(cc1C)N(C(=O)CCl)CCN2C(=O)CCl	0	11	x	-2	94*	x
CC1CCCCN1C(=S)NC(=O)c1cccs1 (configuration not stated)	-3	5	7	4	15	15
CCCCN1C=CC(=C2C(=O)c3ccccc3C2=O)C=C1	75*	x	-33	91*	96*	-4
COc1ccc2[nH]c(C)c(CCN(Cc3cccs3)C(=S)Nc3ccc(F)cc3)c2c1	2	15	0	86*	8	0
Nc1ncnc2c1c(-c1ccc(Oc3ccccc3)cc1)cn2C1CCCC1	47*	43	-23	90*	6	-5
CCOC(=O)c1nc(NCc2ccccc2F)c2ccccc2n1	77*	-2	-17	20	-2	6
CCN(CC(=O)Nc1ccc(NC(C)=O)cc1)C(=O)c1cccnc1Sc1ccc(C)c(C)c1	41*	0	-15	2	3	-9
CCN1CCN(C(=O)C2=C(C(=O)O)CCCC2)CC1	-3	2	17	0	1	-20
CCCNC(=O)C1(C)CCN(C(=O)c2ccccc2F)C1 (configuration not stated)	x	x	x	-30	x	x
CNC(=O)Nc1ccc(C2SCCS2)cc1	-3	-2	10	-23	-9	-8
COc1ccc([C@H]2CC(=O)C=C(c3cc(Cl)cc(Cl)c3)C2)cc1	-3	-4	10	14	-11	-8
Cn1cc(C(=O)CCl)c2ccccc21	-2	1	x	14	83*	x
COCCn1c(C)cc(C(=O)COC(=O)c2ccccc2Br)c1C	54*	45	-83	67	81*	-76
N#C/C(=C\c1ccc([N+](=O)[O-])o1)c1nc2ccccc2[nH]1	x	17	-6	x	x	25
